Reference: PubChem BioAssay AID1159580 (chemical genetic matrix, 2015)
Out of some 5,500 compounds screened, about 2,000 (36%) were called active. About 18% were inconclusive and are not listed. Rule as the data show it: active = normalized growth mostly below about 0.91 (no sharp cut-off); inconclusive = no clear call, values can overlap the other calls; inactive = mostly above about 0.92. Some of the results follow.

Experiment: chemical genetic growth profiling, strain panel (AID 1159580);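 also: tested at 20 µM; growth read once vehicle control cultures reached saturation at 30 °C; 1 = growth at the plate median or of vehicle wells; lower values mean less growth of the strain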
Conditions: S. cerevisiae deletion strains, growth OD

Measured: normalized growth

CN1CCN(CC/C=C2/c3ccccc3Sc3ccc(S(=O)(=O)N(C)C)cc32)CC1
inactive: locus YAL040C, strain CLN3, active compounds read low 0.997 | locus YCL061C, strain MRC1 (second series), active compounds read low 1 | locus YDR363W, strain ESC2, active compounds read low 0.983 | locus YER002W, strain NOP16, active compounds read low 1.03 | locus YGR229C, strain SMI1, active compounds read low 0.99 | locus YJR075W, strain HOC1, active compounds read low 0.993 | locus YMR307W, strain GAS1, active compounds read low 0.999 | locus YNL153C, strain GIM3, active compounds read low 1.02 | locus YNL175C, strain NOP13, active compounds read low 1.03 | locus YNL197C, strain WHI3, active compounds read low 1.02 | locus YNL224C, strain SQS1, active compounds read low 1.04 | locus YNL322C, strain KRE1, active compounds read low 0.967 | locus YOR083W, strain WHI5 (second series), active compounds read low 1.05 | locus YPL055C, strain LGE1, active compounds read low 0.989
